Compound activity (PubChem)
HTT cytoprotect – Huntington cell model cytoprotection by ATP luminescence; PC12 HTT-Q103 induced, cytoprotection, ATP luminescence, 40 h; Potency, µM (titrated, usually from 56.4 µM), for inactives: cytoprotection (ATP increase), usual class: activators; 230,000 compounds, 0.14% hits; note: % of control where 0% means no effect; nearly all actives have a fitted effect of over 45% in size
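ATP quantification (ATPlite) reports survival of PC12 cells in which tebufenozide, 100 nM final, switches on Htt exon 1 with 103 glutamines linked to GFP; compounds are titrated.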
ALDH1A1 inh – blocks purified human ALDH1A1 activity. 220,000 compounds, 7.3% hits. Purified ALDH1A1, NADH fluorescence, propionaldehyde substrate. Potency, µM (series often up to 75.3 µM), inactives show at the highest dose activity, negative = inhibition, actives largely listed as inhibitors; active = well fitted inhibition curve with a large enough effect, not every such curve was filed as active; inconclusive = small, poorly fitted or top-dose-only effect, or another doubt; inactive = no such curve, though single readings can be large or run the other way;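 note: plate controls were no enzyme wells and a reference inhibitor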
Target sequence (P00352 whole entry, looked up): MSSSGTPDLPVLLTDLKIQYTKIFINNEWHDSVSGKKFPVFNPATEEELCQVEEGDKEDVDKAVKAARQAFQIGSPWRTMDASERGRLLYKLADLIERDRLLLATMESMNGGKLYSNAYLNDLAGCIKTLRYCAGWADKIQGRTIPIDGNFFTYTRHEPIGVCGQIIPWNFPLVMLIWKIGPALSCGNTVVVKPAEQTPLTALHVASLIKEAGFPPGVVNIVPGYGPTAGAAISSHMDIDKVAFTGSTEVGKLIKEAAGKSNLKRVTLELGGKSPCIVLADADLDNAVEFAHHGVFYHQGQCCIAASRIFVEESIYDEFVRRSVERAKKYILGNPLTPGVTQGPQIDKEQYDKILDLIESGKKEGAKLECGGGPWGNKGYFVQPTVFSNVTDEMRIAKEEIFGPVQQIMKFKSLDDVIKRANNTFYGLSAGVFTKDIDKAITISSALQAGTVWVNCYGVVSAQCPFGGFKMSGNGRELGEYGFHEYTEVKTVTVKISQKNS
Lamin A splicing – changes lamin A minigene splicing in HeLa cells | HeLa LMNA splicing GFP/RFP minigene ratio, 48 h | Potency, µM (series often up to 46.1 µM), without a hit: at the top dose ratio change, negative = inhibition, actives largely listed as inhibitors | 200,000 compounds, 0.01% hits | AID 1487; active = well fitted inhibition curve with a large enough effect in the signal ratio, with a control signal flat, not every such curve was filed as active; inconclusive = small, poorly fitted or top-dose-only effect, or effect the other way, or a change in a side signal; the % refers to the signal ratio; note: % is set by controls: 0 for no effect and ±100 for the full control effect
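Read-out is the ratio of GFP to DsRed2 object intensity, acquired by 488 nm laser-scanning cytometry on HeLa lamin A-EGFP minigene reporter cells. Compound incubation 48 hrs at 37 °C in Opti-MEM with 2% FBS; DMSO 0.5% final.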
HPGD inh – blocks human HPGD enzyme activity; purified HPGD, NADH fluorescence kinetic, PGE2 substrate; AID 894; P15428; Potency, µM, without a hit: at the top dose activity change, negative = inhibition, most hits filed as inhibitors; 150,000 compounds, 4.3% hits; active = well fitted inhibition curve with a large enough effect, not every such curve was filed as active; inconclusive = small, poorly fitted or top-dose-only effect, or another doubt; inactive = no such curve, though single readings can be large or run the other way; note: % is set by controls: 0 for no effect and ±100 for the full control effect
Target sequence (P15428 whole entry, looked up): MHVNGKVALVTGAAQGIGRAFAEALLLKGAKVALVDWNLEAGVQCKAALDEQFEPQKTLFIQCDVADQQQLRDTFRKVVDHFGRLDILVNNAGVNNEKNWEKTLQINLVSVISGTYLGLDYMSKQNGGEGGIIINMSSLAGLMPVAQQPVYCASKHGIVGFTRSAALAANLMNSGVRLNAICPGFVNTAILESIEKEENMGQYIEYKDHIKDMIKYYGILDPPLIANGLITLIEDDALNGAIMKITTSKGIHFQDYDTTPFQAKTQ
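20 nM HPGD preincubated 15 min at room temperature with compound in 50 mM Tris-HCl pH 8, 0.01% Tween 20. Started with 1 mM NAD+ and 30 uM prostaglandin E2; NADH fluorescence (360/450 nm) read 5 times over 30-s intervals, last minus first.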
HTT aggregate – inhibitors of mutant huntingtin aggregate formation in PC12 cells. PC12 HttQ103-GFP aggregates, Acumen cytometry, 40 h. Potency, µM (top dose mostly 46.1 µM), for the others: at the highest dose activity change, negative = inhibition, actives largely listed as inhibitors. 220,000 compounds, 1.1% hits; note: % is set by controls: 0 for no effect and ±100 for the full control effect; nearly all actives have a fitted effect of over 60% in size
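PC12/HTTQ103-GFP, ecdysone-inducible; teb 100 nM; cpd qHTS titration; GFP aggregates read on laser cytometer, Ex 488/Em 500-530 nm.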
* = called active by the depositor; ? = inconclusive; nt = not tested or not shown; ! = not confirmed by another sample; [ ] = another dose, or the depositor's remark. The list is not random: actives were taken first. Their share in the collection is about 8.8%. Unless noted, calls come from the whole dose curve; as a rule, active = well fitted curve in the direction sought with a large enough effect; inconclusive = small, poorly fitted or top-dose-only effect, or another doubt; inactive = no such curve, though single readings can be large; an effect the other way counts as inactive or inconclusive. Potency is the fitted concentration of half-maximal effect.

SMILES | HTT cytoprotect | ALDH1A1 inh | Lamin A splicing | HPGD inh | HTT aggregate
CN(C)S(=O)(=O)c1cccc(NC(=S)N/N=C/c2ccco2)c1 | 6%[10 µM] | nt | nt | nt | 10%[9.22 µM]
CCOC(=O)c1sc(=S)n(C)c1NC(=O)c1ccccc1C | -4%[10 µM] | 10µM* | 8% | 10µM* | 14%
CC(C)OC(=O)[C@@H]1CC[C@H](C)[C@@H](CCCCO)O1 | nt | -2% | nt | -7% | nt
O=C(c1ccc(-c2ccc(Cl)cc2)o1)N1CCN(c2ccc([N+](=O)[O-])cc2Cl)CC1 | 3%[10 µM] | 3.2µM* | ? | -16% | 7.1µM*
CCOc1ccc(/C=C2\SC(N3CCc4ccccc4C3)=NC2=O)cc1 | -12%[10 µM] | -10% | -4% | 22µM* | 21%
Cc1ccc(Cl)cc1Nc1nc(-c2sc(NC(=O)c3ccccc3)nc2C)cs1 | -45% | 20µM* | 5% | ? | -1%
CCC(C)Oc1cc(-c2ccnc(Nc3cccc(Cl)c3)n2)ccn1 (configuration not stated) | 25%[10 µM] | nt | nt | nt | -18%[9.22 µM]
[O-]/C(=C(\C(=S)Nc1cccc2ccccc12)[n+]1ccccc1)c1cccs1 | -8% | ? | 9%[46 µM] | nt | -6%[9.22 µM]
Cn1cc(SCC(=O)N2CCCc3ccccc32)c2ccccc21 | 8%[10 µM] | 10µM* | -24% | -14% | -10%
Cc1noc(NS(=O)(=O)c2ccc(NC(=O)CSc3n[nH]c(-c4ccccc4)n3)cc2)c1C | -7% | -13% | 2% | 4.5µM* | 16%
COc1ccc(C(=O)NCC(c2cccnc2)N2CCc3ccccc32)cc1 (configuration not stated) | nt | nt | -9%[46 µM] | nt | nt
COC(=O)[C@H](CCSC)NC(=O)C/C=C\[C@@H](C)[C@@H](CO)OC | 0%[10 µM] | 7%[13.5 µM] | nt | nt | nt
O=C(/C=C/c1ccc(OC(F)F)cc1)OCC(=O)N1CCN(C(=O)c2ccco2)CC1 | 7%[10 µM] | 18µM* | -8% | -6% | -4%
CCn1c(SCC(=O)c2ccc(NS(=O)(=O)c3ccccc3)cc2)nnc1-c1cccs1 | -11%[0.074 µM] | ? | -4% | 22µM* | -2%
O=C(COC(=O)c1ccc2c(c1)S(=O)(=O)c1ccccc1C2=O)NC1CC1 | -6%[10 µM] | 14µM* | 2%[46 µM] | nt | 29%
C=CCn1c(N)c(C(=O)Nc2ccccc2OC)sc1=S | 1% | 22µM* | -4% | nt | -12%
O=C(c1ccc(Br)s1)N1CCCC1 | 20% | -13% | -11% | 14µM* | 0%
CC(=O)c1sc(NC(=O)C2(F)C(F)(F)C(F)(F)C(F)(F)C(F)(F)C2(F)F)nc1C | -5%[0.074 µM] | -11% | ? | -17% | 1.4µM*
CCOCCCNC(=O)C(c1ccccc1)N1Cc2ccccc2C1=O (configuration not stated) | nt | nt | -25%[46 µM] | nt | nt
Cc1ccccc1C(=O)NCCCCc1ccccc1 | 26%[10 µM] | -15% | -1% | ? | -31%
C=CCNC(=O)c1ccc(-c2nc(-c3ccc(Cl)c(Cl)c3)cs2)cc1 | -35% | 0% | ? | -23% | 4%
O=C(CN1CCN(c2ccc(O)cc2)CC1)NC(c1ccccc1)c1ccccc1 | -19%[10 µM] | 13µM* | -6% | ? | 9%
O=[N+]([O-])c1ccc2c(c1)[nH]c(=S)n2-c1ccccc1 | -37% | 4µM* | nt | nt | 14%
CCOc1ccc(CCNC(=O)c2ccc3c(c2)nc2n3CCOC2)cc1OCC | nt | nt | -4%[46 µM] | nt | nt
Cc1cc(C)c2c(=O)n(CC(=O)NCCCN3CCN(c4ccccc4F)CC3)sc2n1 | -9%[10 µM] | 3.5µM* | -9% | ? | ?
SMILES | HTT cytoprotect | ALDH1A1 inh | Lamin A splicing | HPGD inh | HTT aggregate
CCn1c(C)nc2cc(C(=O)N/N=C/c3ccc(O)c(O)c3O)ccc21 | -26% | 1.4µM* | nt | nt | 12%[9.22 µM]
COC(=O)c1ccc(C(NC(=O)OCc2ccccc2)/C(I)=C/[C@@H](C)C(=O)Nc2ccccc2)cc1 (some centres not stated) | -3% | 3% | nt | -25% | nt
O=C(COC(=O)c1ccc(Cl)s1)c1cc2ccccc2o1 | -14% | ? | -6% | 35µM* | 3%
CCOC(=O)c1c(NC(=O)CC)sc(C(C)=O)c1C | -27%[10 µM] | 14µM* | 0% | ? | 26%
Cc1cc2nc3[nH]c4c(Cl)cc(Cl)cc4c3nc2cc1C | 2%[10 µM] | -8%[13.5 µM] | nt | -7% | nt
Nc1nc2c(c(=O)[nH]1)N=C(CNc1ccc(C(=O)NC(CCC(=O)O)C(=O)O)cc1)CN2 (configuration not stated) | 7%[1.9 µM] | ? | nt | ? | nt
CC1CCN(S(=O)(=O)c2ccc(Cl)cc2Br)CC1 | -19%[10 µM] | 7% | ? | ? | -16%
COCCn1c(=O)sc2ccccc2c1=O | -31%[10 µM] | -11% | 18%[46 µM] | nt | 4%
O=C(NCc1ccccc1)c1ccc(Cc2nc3ccccc3[nH]2)cc1 | nt | 9% | nt | -4% | nt
O=C(NCc1ccc2c(c1)CCN2C(=O)c1ccc(F)cc1)c1ccco1 | nt | nt | -4%[46 µM] | nt | nt
COc1ccc(CNC(=O)c2sc(=S)n(-c3ccc(OC)cc3)c2N)cc1 | -3% | 19µM* | -7% | 32µM* | -6%
CCOCC(=O)Nc1ccc(S(=O)(=O)NCCc2ccccc2)cc1 | 2% | 10µM* | ? | -5% | -13%
CCN(CC)C(=O)C1=C(C)NC(=S)NC1c1cccs1 (configuration not stated) | nt | ? | nt | nt | 21%
CCn1c(SCC(=O)N2CCOCC2)nc(O)cc1=O | -2% | 6% | -6% | -28% | -7%
COc1ccc(O)c(-c2[nH]ncc2C(=O)c2ccccc2)c1 | 13%[0.074 µM] | 7.9µM* | 8% | -21% | ?
CC(=O)O[C@]1(C(C)=O)CC[C@H]2[C@@H]3C[C@H](C)C4=CC(=O)CC[C@]4(C)[C@H]3CC[C@@]21C | 5% | 32µM*! | ? | -1% | 18%
O=C1c2ccccc2S(=O)(=O)N1CC1CC(c2ccccc2)=NO1 (configuration not stated) | -20% | ? | 1% | -16% | -6%
CCC(C)Nc1nnnc2c1sc1nc3c(cc12)COC(C)(C)C3 (configuration not stated) | -55% | 10µM* | ? | nt | 21%
N#Cc1cccc(-c2cncnc2NCc2cccs2)c1 | 0% | -8% | 11% | nt | nt
N#Cc1cc([N+](=O)[O-])ccc1NC(=O)COC(=O)C12CC3CC(CC(C3)C1)C2 | -9% | 22µM* | nt | nt | -18%
N#CCCS(=O)(=O)c1nnnn1-c1ccccc1 | -61% | 0.45µM* | ? | ? | ?
CCCCc1nnc(SCc2ccc(OCC)cc2)n1N | 10% | 7% | ? | 25µM* | -8%
CCOc1ccc(CN(C)C(=O)CCl)cc1 | 9%[10 µM] | 0.05µM* | nt | nt | -1%[9.22 µM]
CCOC(=O)c1c(C)[nH]c(C)c1C(=O)CSc1nc2ccccc2c(=O)n1-c1ccccc1C | 2%[10 µM] | 20µM* | -7% | -8% | -31%
Cc1[nH][nH]c(=O)c1C(c1ccccc1[N+](=O)[O-])C(C#N)C#N (configuration not stated) | -1% | ? | 1%[46 µM] | nt | -17%
CC(C)(C)c1nnc(NC(=S)Nc2ccccc2)s1 | 14%[10 µM] | 25µM* | ? | nt | 32%[9.22 µM]
